Measurements from PubChem BioAssay (EPA / NIEHS).
Records with an inconclusive call do not appear. The source made the active and inactive calls. How the source made its calls, unless noted: active means hit-call score of the fitted dose curve at least 0.9, where 1 is the maximum; inactive means score below 0.9.

Key:
[1] = target: Nuclear respiratory factor 1 (Homo sapiens) (UniProt Q16656); test: ATG_NRF1_CIS: Attagene CIS-FACTORIAL HepG2 Assay for human Nuclear Respiratory Factor 1 (NRF1) Orphan Gene (AID 2282987); conditions: HepG2 NRF1 cis-element reporter, Attagene multiplex; actives raise or lower the signal
Chain of Nuclear respiratory factor 1 (Homo sapiens) (Q16656 whole entry, looked up, the tested form may be a part): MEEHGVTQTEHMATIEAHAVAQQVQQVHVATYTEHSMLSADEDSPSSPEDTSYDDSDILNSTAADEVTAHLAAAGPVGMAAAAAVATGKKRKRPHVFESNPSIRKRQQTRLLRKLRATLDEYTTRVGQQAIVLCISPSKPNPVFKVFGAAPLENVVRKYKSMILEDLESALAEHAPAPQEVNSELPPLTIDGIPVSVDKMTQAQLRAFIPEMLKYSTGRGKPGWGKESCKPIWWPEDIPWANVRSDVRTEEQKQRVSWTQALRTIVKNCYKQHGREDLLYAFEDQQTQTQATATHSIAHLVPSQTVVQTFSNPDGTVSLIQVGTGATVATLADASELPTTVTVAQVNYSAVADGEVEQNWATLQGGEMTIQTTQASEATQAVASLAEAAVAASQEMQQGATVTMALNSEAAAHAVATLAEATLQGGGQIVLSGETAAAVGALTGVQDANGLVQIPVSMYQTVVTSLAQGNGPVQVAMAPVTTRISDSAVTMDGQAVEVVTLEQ
How it was run: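 Cells (HepG2, transient MRTU transfection) are exposed to compound for 24 h, then RNA isolated and reporter mRNA amplified and fluorescently labelled. Fragments are separated by capillary electrophoresis; signal change is fitted bidirectionally relative to DMSO.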

[2] = ATG_NFI_CIS: Attagene CIS-FACTORIAL HepG2 Assay for human Nuclear Factor I (NFI) (AID 2282989); conditions: HepG2 cis-regulatory reporter, NFI response element transcription; actives raise or lower the signal
How it was run: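 Transient MRTU transfection of HepG2 → 24 h chemical dosing → total RNA, oligo(dT) RT → PCR, 6-FAM primer extension, HpaI cut → capillary electrophoresis. Endpoint fitted bidirectionally relative to DMSO.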

[3] = target: Myc proto-oncogene protein (Homo sapiens) (UniProt P01106); test: ATG_Myc_CIS: Attagene CIS-FACTORIAL HepG2 Assay for human Myelocytomatosis (Myc) Proto-Oncogene Transcription Factor (AID 2282990); conditions: HepG2, Attagene cis-reporter transcription factor activity; actives raise or lower the signal
Chain of Myc proto-oncogene protein (Homo sapiens) (P01106 whole entry, looked up): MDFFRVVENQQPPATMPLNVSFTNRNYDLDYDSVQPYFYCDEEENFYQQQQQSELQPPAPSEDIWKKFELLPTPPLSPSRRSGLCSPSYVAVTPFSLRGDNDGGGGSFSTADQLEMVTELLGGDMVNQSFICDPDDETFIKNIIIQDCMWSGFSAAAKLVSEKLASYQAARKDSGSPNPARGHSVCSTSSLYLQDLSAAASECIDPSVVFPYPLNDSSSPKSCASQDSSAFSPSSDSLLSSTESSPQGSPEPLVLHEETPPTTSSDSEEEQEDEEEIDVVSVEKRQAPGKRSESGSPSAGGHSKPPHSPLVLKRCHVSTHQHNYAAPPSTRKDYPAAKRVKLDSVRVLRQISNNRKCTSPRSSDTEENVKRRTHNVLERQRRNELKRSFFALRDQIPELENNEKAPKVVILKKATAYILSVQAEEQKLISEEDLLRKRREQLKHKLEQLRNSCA
How it was run: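 HepG2, transient MRTU transfection (cis promoters, endogenous TFs); 24 h dosing; TriZol RNA → oligo(dT) RT → PCR → 6-FAM primer extension → HpaI cut → CE. Bidirectional fit vs DMSO.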

[4] = ATG_NRF2_ARE_CIS: Attagene CIS-FACTORIAL HepG2 Assay for human Nuclear Factor Erythroid 2 Related Factor 2 (NFR2) response to Antioxidant Response Elements (ARE) (AID 2282992); conditions: HepG2 Attagene ARE/NRF2 reporter, transcription factor activity; actives raise or lower the signal
How it was run: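 Using transiently transfected HepG2 cells exposed for 24 h, reporter mRNA levels were determined by RT-PCR with fluorescent primer extension and capillary electrophoresis, analysed for gain or loss of signal against DMSO.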

[5] = ATG_Oct_MLP_CIS: Attagene CIS-FACTORIAL HepG2 Assay for human Octamer-Binding Transcription Factor (Oct) (AID 2282993); conditions: HepG2 Attagene cis-factorial Oct reporter, mRNA; actives raise or lower the signal
How it was run: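 Transient MRTU transfection of HepG2 → 24 h compound treatment → RNA isolation, reverse transcription, PCR → 6-FAM primer extension, HpaI digest → capillary electrophoresis. Activity fitted both directions against DMSO.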

[6] = target: Cellular tumor antigen p53 (Homo sapiens) (UniProt P04637); test: ATG_p53_CIS: Attagene CIS-FACTORIAL HepG2 Assay for human p53 Transcription Factor (AID 2282994); conditions: HepG2 p53 cis-element reporter, Attagene mRNA; actives raise or lower the signal
Chain of Cellular tumor antigen p53 (Homo sapiens) (P04637 whole entry, looked up, the tested form may be a part): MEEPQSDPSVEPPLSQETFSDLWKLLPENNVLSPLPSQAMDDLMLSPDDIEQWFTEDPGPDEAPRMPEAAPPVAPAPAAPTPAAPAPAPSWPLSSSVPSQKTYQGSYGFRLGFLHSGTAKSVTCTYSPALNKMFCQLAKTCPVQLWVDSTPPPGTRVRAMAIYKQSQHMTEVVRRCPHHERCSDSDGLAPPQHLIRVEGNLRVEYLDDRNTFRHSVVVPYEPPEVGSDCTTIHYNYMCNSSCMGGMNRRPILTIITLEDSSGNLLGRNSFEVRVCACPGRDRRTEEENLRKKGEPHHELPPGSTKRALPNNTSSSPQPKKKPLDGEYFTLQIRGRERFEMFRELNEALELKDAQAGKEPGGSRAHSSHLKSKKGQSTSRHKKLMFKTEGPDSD
How it was run: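 In HepG2 cells, reporter transcription units under cis-regulatory promoters were transiently introduced. Following 24 h treatment, RNA was processed to labelled, digested cDNA fragments read by capillary electrophoresis; fitting was bidirectional versus DMSO.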

[7] = BSK_3C_TissueFactor: BioMAP Diversity Plus: 3C Assay for Tissue Factor Biomarker Activity (AID 2282997); conditions: BioMAP 3C HUVEC, tissue factor biomarker readout; actives raise or lower the signal
How it was run: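 HUVEC, 3C system, 24 h post-dose; Tissue Factor by ELISA; bidirectional fit vs DMSO baseline.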

[8] = BSK_3C_uPAR: BioMAP Diversity Plus: 3C Assay for Urokinase-type plasminogen activator receptor (uPAR) Biomarker Activity (AID 2282998); conditions: BioMAP 3C HUVEC, uPAR biomarker ELISA; actives raise or lower the signal
How it was run: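 ELISA readout of uPAR on human vascular endothelium (umbilical vein primary cells), taken 24 h after chemical dosing. Increases and decreases are both fitted relative to DMSO vehicle.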

[9] = BSK_3C_VCAM1: BioMAP Diversity Plus: 3C Assay for Vascular cell adhesion molecule 1 (VCAM1) Biomarker Activity (AID 2282999); conditions: BioMAP 3C HUVEC, VCAM1 ELISA, cytokine-stimulated; actives raise or lower the signal
How it was run: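 Activity fitted in both directions relative to DMSO, with ELISA measurement of the surface marker on primary HUVEC (3C) at 24 h post-treatment; parallel SRB staining (0.1% SRB, TCA-fixed, 560 nm) flagged overt cytotoxicity.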

[10] = BSK_4H_Eotaxin3: BioMAP Diversity Plus: 4H Assay for Eotaxin 3 Biomarker Activity (AID 2283000); conditions: primary human endothelial cells (HUVEC); actives raise or lower the signal;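 further: CCL26 protein level quantified by ELISA in parallel with SRB cytotoxicity check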
How it was run: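 Readout is Eotaxin-3 (CCL26) level by ELISA in primary human umbilical vein endothelial cells harvested 24 h after chemical exposure; activity fitted in both directions against DMSO control.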

[11] = target: human Peroxisome Proliferator-activated Receptor alpha (PPARa), PPARA (gene 5465) (UniProt Q07869); test: ATG_PPARa_TRANS: Attagene TRANS-FACTORIAL HepG2 Assay for human Peroxisome Proliferator-activated Receptor alpha (PPARa) (AID 2283001; active means hit-call score of the fitted dose curve at least 0.9, where 1 is the maximum)
Chain of human Peroxisome Proliferator-activated Receptor alpha (PPARa), PPARA (gene 5465) (Q07869 whole entry, looked up, the tested form may be a part): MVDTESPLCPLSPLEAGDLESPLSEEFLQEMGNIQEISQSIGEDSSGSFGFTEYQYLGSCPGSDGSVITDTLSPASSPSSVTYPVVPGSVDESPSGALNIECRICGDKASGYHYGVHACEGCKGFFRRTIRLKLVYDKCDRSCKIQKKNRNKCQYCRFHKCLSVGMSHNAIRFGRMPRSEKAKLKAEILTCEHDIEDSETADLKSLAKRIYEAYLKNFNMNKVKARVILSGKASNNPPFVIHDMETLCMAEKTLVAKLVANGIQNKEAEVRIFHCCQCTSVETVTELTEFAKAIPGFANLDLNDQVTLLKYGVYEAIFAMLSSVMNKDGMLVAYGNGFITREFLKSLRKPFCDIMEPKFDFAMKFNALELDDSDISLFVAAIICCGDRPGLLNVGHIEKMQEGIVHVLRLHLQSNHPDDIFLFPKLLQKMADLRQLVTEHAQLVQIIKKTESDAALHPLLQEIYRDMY
How it was run: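 Transfected HepG2 cells treated with test chemical for 24 h. RNA isolated, reverse-transcribed with oligo(dT), PCR-amplified, FAM-labelled and HpaI-digested. Fragments sized by capillary electrophoresis; gain-of-signal fit relative to DMSO.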

[12] = target: human Peroxisome Proliferator-activated Receptor delta (PPARd), PPARD (gene 5467) (UniProt Q03181); test: ATG_PPARd_TRANS: Attagene TRANS-FACTORIAL HepG2 Assay for human Peroxisome Proliferator-activated Receptor delta (PPARd) (AID 2283002; active means hit-call score of the fitted dose curve at least 0.9, where 1 is the maximum)
Chain of human Peroxisome Proliferator-activated Receptor delta (PPARd), PPARD (gene 5467) (Q03181 whole entry, looked up, the tested form may be a part): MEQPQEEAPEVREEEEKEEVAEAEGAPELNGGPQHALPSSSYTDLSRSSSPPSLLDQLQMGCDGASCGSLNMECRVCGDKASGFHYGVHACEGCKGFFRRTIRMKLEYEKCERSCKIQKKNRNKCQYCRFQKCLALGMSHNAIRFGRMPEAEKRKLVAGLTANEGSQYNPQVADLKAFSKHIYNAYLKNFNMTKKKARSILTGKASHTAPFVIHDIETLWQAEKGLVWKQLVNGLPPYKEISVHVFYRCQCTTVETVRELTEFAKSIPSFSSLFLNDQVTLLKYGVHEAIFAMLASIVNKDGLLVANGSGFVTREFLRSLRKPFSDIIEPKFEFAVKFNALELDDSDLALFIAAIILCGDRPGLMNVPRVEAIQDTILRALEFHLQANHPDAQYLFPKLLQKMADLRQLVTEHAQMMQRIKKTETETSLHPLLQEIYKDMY
How it was run: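 Transient HepG2 transfection (multiple GAL4-UAS RTUs, chimeric receptor-Gal4); 24 h dosing; total RNA → oligo(dT) RT → PCR → 6-FAM primer extension → HpaI cut → CE. Positive direction vs DMSO.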

[13] = read-out: Intercellular Adhesion Molecule 1 (ICAM1), ICAM1 (gene 3383); test: BSK_3C_ICAM1: BioMAP Diversity Plus: 3C Assay for Intercellular Adhesion Molecule 1 (ICAM1) Biomarker Activity (AID 2283003); conditions: primary human endothelial cells (HUVEC); actives raise or lower the signal
How it was run: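 ELISA read-out of ICAM-1; HUVEC (primary human), 3C system, 24 h post-dosing; bidirectional fit vs DMSO baseline.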

[14] = BSK_3C_Proliferation: Cell Proliferation Assessment in the BioMAP Diversity Plus: 3C Assay (AID 2283006); conditions: primary human endothelial cells (HUVEC)
How it was run: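 HUVEC, sub-confluent; 48 h chemical exposure; 10% TCA fix, 0.1% SRB stain, A560 total protein. Gain or loss of signal fitted both directions vs DMSO control.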

[15] = ATG_NF_kB_CIS: Attagene CIS-FACTORIAL HepG2 Assay for human Nuclear Factor Kappa B (NF-kB) (AID 2282991); conditions: HepG2 Attagene cis-factorial NF-kB reporter mRNA; actives raise or lower the signal
How it was run: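 Measures mRNA induction of an NF-kB-responsive cis-element reporter in HepG2 cells transfected with multiple reporter units, sampled 24 h post-dosing; quantified by fluorescence after RT-PCR and capillary electrophoresis, fitted for activation or inhibition against DMSO.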

[16] = target: human Retinoic Acid Receptor beta (RARb), RARB (gene 5915) (UniProt P10826); test: ATG_RARb_TRANS: Attagene TRANS-FACTORIAL HepG2 Assay for human Retinoic Acid Receptor beta (AID 2283004; active means hit-call score of the fitted dose curve at least 0.9, where 1 is the maximum)
Chain of human Retinoic Acid Receptor beta (RARb), RARB (gene 5915) (P10826 whole entry, looked up, the tested form may be a part): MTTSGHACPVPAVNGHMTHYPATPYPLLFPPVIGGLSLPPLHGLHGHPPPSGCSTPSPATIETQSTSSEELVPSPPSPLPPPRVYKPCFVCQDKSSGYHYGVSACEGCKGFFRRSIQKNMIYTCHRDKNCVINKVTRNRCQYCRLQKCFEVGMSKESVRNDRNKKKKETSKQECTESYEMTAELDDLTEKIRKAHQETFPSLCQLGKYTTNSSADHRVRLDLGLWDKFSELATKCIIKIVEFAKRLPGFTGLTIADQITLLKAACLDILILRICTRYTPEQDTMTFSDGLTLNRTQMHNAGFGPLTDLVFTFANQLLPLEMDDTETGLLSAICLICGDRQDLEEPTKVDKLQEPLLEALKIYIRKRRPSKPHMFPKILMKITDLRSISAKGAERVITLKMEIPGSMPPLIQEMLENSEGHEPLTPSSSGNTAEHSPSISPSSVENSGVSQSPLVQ
How it was run: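 Readout is reporter mRNA induction: RNA reverse-transcribed, PCR-amplified, FAM-labelled, HpaI-cut and resolved by capillary electrophoresis. Transiently transfected HepG2 cells carrying exogenous NR–Gal4 chimeras were dosed for 24 h; activity fitted upward relative to DMSO.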

[17] = target: Retinoic acid receptor alpha (Homo sapiens) (UniProt P10276); test: ATG_RARa_TRANS: Attagene TRANS-FACTORIAL HepG2 Assay for human Retinoic Acid Receptor alpha (RARa) (AID 2283005; active means hit-call score of the fitted dose curve at least 0.9, where 1 is the maximum)
Chain of Retinoic acid receptor alpha (Homo sapiens) (P10276 whole entry, looked up, the tested form may be a part): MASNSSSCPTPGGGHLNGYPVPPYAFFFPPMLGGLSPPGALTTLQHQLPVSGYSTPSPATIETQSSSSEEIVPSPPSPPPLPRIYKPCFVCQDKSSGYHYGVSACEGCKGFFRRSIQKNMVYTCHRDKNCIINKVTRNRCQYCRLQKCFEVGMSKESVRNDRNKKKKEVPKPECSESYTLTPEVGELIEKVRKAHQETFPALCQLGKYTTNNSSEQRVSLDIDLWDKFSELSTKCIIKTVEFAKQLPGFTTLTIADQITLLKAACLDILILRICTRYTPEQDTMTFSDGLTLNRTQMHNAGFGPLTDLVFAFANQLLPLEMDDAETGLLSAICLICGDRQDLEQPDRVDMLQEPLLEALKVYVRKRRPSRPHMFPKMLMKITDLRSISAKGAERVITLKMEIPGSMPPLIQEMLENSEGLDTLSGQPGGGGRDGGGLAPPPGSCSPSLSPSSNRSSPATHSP
How it was run: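 Reporter transcripts, measured by RT-PCR with fluorescent labeling and capillary electrophoresis after 24 h dosing, reflect activity of an exogenous human RARa–GAL4 fusion in transiently transfected HepG2. Fitted for increase relative to DMSO.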

[18] = target: Peroxisome proliferator-activated receptor gamma (Homo sapiens) (UniProt P37231); test: ATG_PPARg_TRANS: Attagene TRANS-FACTORIAL HepG2 Assay for human Peroxisome Proliferator-activated Receptor-gamma (PPARg) (AID 2283007; active means hit-call score of the fitted dose curve at least 0.9, where 1 is the maximum)
Chain of Peroxisome proliferator-activated receptor gamma (Homo sapiens) (P37231 whole entry, looked up, the tested form may be a part): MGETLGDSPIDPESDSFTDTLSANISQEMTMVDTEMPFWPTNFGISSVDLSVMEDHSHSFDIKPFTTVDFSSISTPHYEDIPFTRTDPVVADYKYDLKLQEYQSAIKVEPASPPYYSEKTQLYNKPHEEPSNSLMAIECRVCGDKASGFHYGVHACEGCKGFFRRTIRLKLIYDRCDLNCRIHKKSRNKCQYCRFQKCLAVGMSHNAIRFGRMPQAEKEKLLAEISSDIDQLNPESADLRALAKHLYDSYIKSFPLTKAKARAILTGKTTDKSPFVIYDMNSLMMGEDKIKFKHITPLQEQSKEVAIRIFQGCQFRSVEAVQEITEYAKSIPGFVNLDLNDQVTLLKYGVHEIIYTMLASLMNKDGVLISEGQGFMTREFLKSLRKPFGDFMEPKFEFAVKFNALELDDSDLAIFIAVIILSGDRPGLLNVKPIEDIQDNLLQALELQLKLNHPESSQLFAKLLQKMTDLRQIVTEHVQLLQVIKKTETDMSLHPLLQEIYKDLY
How it was run: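 Gain-of-signal endpoint relative to DMSO, derived from reporter mRNA levels quantified by RT-PCR and capillary electrophoresis. Cells were HepG2 transiently expressing a chimeric NR-Gal4 construct with GAL4-UAS reporters, exposed to chemicals for 24 h.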

[19] = target: Nuclear receptor subfamily 1 group I member 2 (Homo sapiens) (UniProt O75469); test: ATG_PXR_TRANS: Attagene TRANS-FACTORIAL HepG2 Assay for human Pregnane X Receptor (PXR) (AID 2283008; active means hit-call score of the fitted dose curve at least 0.9, where 1 is the maximum)
Chain of Nuclear receptor subfamily 1 group I member 2 (Homo sapiens) (O75469 whole entry, looked up, the tested form may be a part): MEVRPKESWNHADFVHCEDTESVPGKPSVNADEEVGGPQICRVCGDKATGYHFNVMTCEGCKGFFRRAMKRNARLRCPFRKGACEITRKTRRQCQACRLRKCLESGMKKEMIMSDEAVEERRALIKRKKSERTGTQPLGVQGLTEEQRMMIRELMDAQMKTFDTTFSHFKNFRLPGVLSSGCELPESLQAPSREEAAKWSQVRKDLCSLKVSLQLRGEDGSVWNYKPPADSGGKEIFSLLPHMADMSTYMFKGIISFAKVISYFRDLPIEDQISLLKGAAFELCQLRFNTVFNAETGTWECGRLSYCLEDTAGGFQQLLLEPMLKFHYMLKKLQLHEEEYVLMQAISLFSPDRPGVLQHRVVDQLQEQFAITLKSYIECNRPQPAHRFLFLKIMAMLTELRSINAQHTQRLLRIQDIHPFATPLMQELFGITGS
How it was run: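 Multiplexed TRANS reporter panel in HepG2; this component tracks PXR-Gal4-driven reporter mRNA after 24 h dosing, measured by RT-PCR with capillary electrophoresis fluorescence, fitted against DMSO.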

[20] = target: human Retinoic Acid Receptor gamma (RARg), RARG (gene 5916) (UniProt P13631); test: ATG_RARg_TRANS: Attagene TRANS-FACTORIAL HepG2 Assay for human Retinoic Acid Receptor gamma (RARg) (AID 2283009; active means hit-call score of the fitted dose curve at least 0.9, where 1 is the maximum)
Chain of human Retinoic Acid Receptor gamma (RARg), RARG (gene 5916) (P13631 whole entry, looked up, the tested form may be a part): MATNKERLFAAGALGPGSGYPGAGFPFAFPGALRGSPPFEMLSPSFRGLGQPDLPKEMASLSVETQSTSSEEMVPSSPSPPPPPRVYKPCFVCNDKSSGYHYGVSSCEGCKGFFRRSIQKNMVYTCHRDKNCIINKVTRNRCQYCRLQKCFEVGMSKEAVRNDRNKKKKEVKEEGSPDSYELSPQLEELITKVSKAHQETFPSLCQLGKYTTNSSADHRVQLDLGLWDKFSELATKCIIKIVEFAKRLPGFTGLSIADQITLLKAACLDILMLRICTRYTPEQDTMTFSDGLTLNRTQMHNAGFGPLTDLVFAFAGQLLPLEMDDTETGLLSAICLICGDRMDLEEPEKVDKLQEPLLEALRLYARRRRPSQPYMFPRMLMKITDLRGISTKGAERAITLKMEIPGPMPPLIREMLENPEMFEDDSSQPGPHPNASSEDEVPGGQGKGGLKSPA
How it was run: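 Readout: reporter transcript levels via RT-PCR, 6-FAM primer-extension labelling, HpaI digestion and capillary electrophoresis. Cells: HepG2 carrying transfected RARg-GAL4 chimera plus UAS reporter set. Dosing 24 h; DMSO negative control.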

Measured: outcome

O=S1(=O)CCCO1
not listed: [15] | [16] | [17] | [18] | [19] | [20]
inactive: all other assays above

NC(=O)N1c2ccccc2C=Cc2ccccc21
not listed: [6] | [11] | [12]
inactive: all other assays above

Cn1cc[nH]c1=S
not listed: [17] | [18] | [19] | [20]
inactive: all other assays above

NC(=O)NN=Cc1ccc([N+](=O)[O-])o1
not listed: [4] | [11] | [12] | [16] | [17] | [19] | [20]
inactive: all other assays above
